Active and inactive are the calls of the source. Unless noted, no rule for the calls is given here.

Assay [1] can be described thus: anti-His antibody binders, primary screen, artefact control for SMM control protein annotation, biochemical, small-molecule microarray, 635 nm fluorescence (AID 1128).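 Also: score merges feature fluorescence with signal-to-noise for each printed compound spot.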 To be noted: anti-His Alexa647 antibody binding, higher = more signal.
Assay [2] relates to Human papillomavirus type 1a E7 protein (residues 1-88). Briefly: HPV1a E7 small-molecule binders, primary screen, biochemical, small-molecule microarray, residues 1-88, 635 nm (AID 1129). To be noted: small-molecule microarray binding, fluorescence 635 nm; higher = more signal.
The target of assay [3] is Focal adhesion kinase 1 (Homo sapiens) (UniProt Q05397). Briefly: small-molecule microarray binders of FAK, primary screen, biochemical, 635/667 nm fluorescence, BSA, DTT (AID 1130).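 Also: composite of spot emission at 667 nm and signal to noise over triplicate slides.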 The settings on record: PTK2 binding, 635 nm fluorescence, higher = more signal.
In assay [4] the test system is Fibrinogen (Alexa647-labelled). Briefly: fibrinogen binders on compound microarrays, profiling panel, artefact control for SMM control-protein annotation, biochemical, small-molecule microarray, 635/667 nm fluorescence (AID 1131).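 Also: z-score merges 667 nm fluorescence with per-spot signal-to-noise over triplicate slides.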 The settings on record: fibrinogen-A647 binding fluorescence, higher = more signal.
In assay [5] the target is Follistatin (Homo sapiens) (UniProt P19883). Put plainly: follistatin binders on small-molecule microarrays, primary screen, biochemical, small-molecule microarray, 635/667 nm fluorescence (AID 1132). The settings on record: FST binding, 635 nm fluorescence, higher = more signal.
Assay [6] addresses Fibroblast growth factor 2 (Homo sapiens) (UniProt P09038). Briefly: FGF2 binders on small-molecule microarrays, primary screen, biochemical, small-molecule microarray, 635/667 nm fluorescence (AID 1133). The settings on record: small-molecule microarray binding, FGF2, fluorescence 635/667; higher = more signal.
Assay [7] is described as follows: mitochondrial membrane potential change in A549 cells, profiling panel, cell-based, JC-1 fluorescence, basal, 24 h, 100 nL (AID 1138).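 Also: A549 lung adenocarcinoma cells under basal conditions with no added stimulus; test concentration not given here.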 To be noted: higher = more signal.
For the next assay, the system named is Lefty1. Briefly: Lefty1 binders on small-molecule microarrays, primary screen, biochemical, small-molecule microarray, 635/667 nm fluorescence (AID 1139). The settings on record: small-molecule microarray binding, fluorescence 635/667; higher = more signal.
For assay [8], the system named is wheat germ agglutinin (Triticum aestivum), Alexa647-labelled. Put plainly: wheat germ agglutinin binders on compound microarrays, profiling panel, artefact control for SMM control-protein annotation, biochemical, small-molecule microarray, 635/667 nm fluorescence (AID 1140).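 Also: score merges 667 nm feature emission with signal to noise over triplicate slides.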 The settings on record: WGA-A647 binding, 635 nm fluorescence, higher = more signal.
Assay [9] addresses Luciferin 4-monooxygenase (Photinus pyralis) (UniProt P08659). Put plainly: firefly luciferase enzyme inhibitors, primary screen, biochemical, luminescence, purified enzyme, 2006 set (AID 1141).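 Also: cell-free assay with purified firefly luciferase at 100 ng per well in PBS; test concentration not given here.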 To be noted: SteadyGlo luminescence, 30 min, higher = more signal, called active from +8 up or from −8 down.
Assay [10] has as its system Wnt5a (protein binding on small-molecule microarray). Briefly: Wnt5a binders on small-molecule microarray, primary screen, biophysical, 635/667 nm fluorescence (AID 1142).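 Also: fluorescence read at 667 nm with signal to noise per printed feature.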 The settings on record: 635 nm fluorescence, higher = more signal.
Assay [11] in a line: cell viability in Huh7 cells, primary screen, cytotoxicity control for HCV replication inhibitor project, CellTiter-Glo luminescence, basal, 48 h (AID 1143).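 Also: Huh7 hepatoma cells carrying a hepatitis C replication reporter with no stimulus; test concentration not given here.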 The settings on record: Huh7 HCV replicon, higher = more signal, called active from +8 up or from −8 down.
The nature of assay [12]: P. aeruginosa biofilm formation inhibitors, primary screen, PAO1 strain, BacTiter-Glo luminescence, LB-PBS (AID 1144). To be noted: 12 h, higher = more signal.
Assay [13] can be described thus: CREB reporter modulators without forskolin, primary screen, cell-based, PC12, CRE-LacZ reporter, unstimulated (AID 1145). The settings on record: no forskolin, luminescence, 4.5 h, higher = more signal, called active from +8 up or from −8 down.
Assay [14] in a line: CREB reporter modulators under forskolin, primary screen, cell-based, PC12, CRE-LacZ reporter, forskolin-stimulated (AID 1146).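 Also: PC12 cells with 6xCRE LacZ reporter stimulated by forskolin 10 µM; beta-galactosidase reporter signal reflecting CREB driven transcription.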 The settings on record: luminescence, 4.5 h, higher = more signal, called active from +8 up or from −8 down.
The target in assay [15] is Streptavidin (Streptomyces avidinii) (UniProt P22629). Put plainly: streptavidin binders on small-molecule microarray, primary screen, artefact control for SMM compound annotation, biophysical, 635/667 nm fluorescence (AID 1147).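 Also: signal reflects streptavidin binding to arrayed compounds as a control protein.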 To be noted: streptavidin binding, higher = more signal.
Assay [16] can be described thus: small-molecule binders of probe aInhba, primary screen, biochemical, small-molecule microarray, 635/667 nm fluorescence (AID 1148).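 Also: score merges 667nm spot fluorescence with signal-to-noise for antibody binding to printed compounds.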 To be noted: higher = more signal.
The target of assay [17] is Torsin-1A (Homo sapiens) (UniProt O14656). Put plainly: torsin A binders from cell lysate, primary screen, small-molecule microarray, wild-type, 635/667 nm (AID 1149). To be noted: COS7 hTOR1A-WT lysate, 635 nm fluorescence, higher = more signal.
Assay [18] shares this target. Briefly: small-molecule binders of mutant TOR1A in lysate, primary screen, cell lysate, small-molecule microarray, COS7 lysate, 635/667 nm fluorescence (AID 1150).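 Also: score pools 667 nm emission and signal to noise measuring lysate protein binding.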 To be noted: COS7 hTOR1A mutant lysate, 635 nm fluorescence, higher = more signal.
For assay [19], the system named is Sonic hedgehog protein (Shh). Briefly: small-molecule binders of Shh protein, primary screen, biochemical, small-molecule microarray, 635/667 nm fluorescence (AID 1151).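 Also: Shh protein binding to compounds spotted on small-molecule microarray slides; score combines spot fluorescence intensity with signal-to-noise across triplicate slides.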 To be noted: small-molecule microarray binding, 635 nm fluorescence; higher = more signal.

Chain of Streptavidin (Streptomyces avidinii) (P22629 whole entry, looked up): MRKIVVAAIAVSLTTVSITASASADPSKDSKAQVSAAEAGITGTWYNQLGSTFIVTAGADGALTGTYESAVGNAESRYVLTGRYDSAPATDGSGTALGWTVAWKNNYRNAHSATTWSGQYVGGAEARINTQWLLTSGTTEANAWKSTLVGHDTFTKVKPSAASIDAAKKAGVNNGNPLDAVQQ
Chain of Focal adhesion kinase 1 (Homo sapiens) (Q05397 whole entry, looked up): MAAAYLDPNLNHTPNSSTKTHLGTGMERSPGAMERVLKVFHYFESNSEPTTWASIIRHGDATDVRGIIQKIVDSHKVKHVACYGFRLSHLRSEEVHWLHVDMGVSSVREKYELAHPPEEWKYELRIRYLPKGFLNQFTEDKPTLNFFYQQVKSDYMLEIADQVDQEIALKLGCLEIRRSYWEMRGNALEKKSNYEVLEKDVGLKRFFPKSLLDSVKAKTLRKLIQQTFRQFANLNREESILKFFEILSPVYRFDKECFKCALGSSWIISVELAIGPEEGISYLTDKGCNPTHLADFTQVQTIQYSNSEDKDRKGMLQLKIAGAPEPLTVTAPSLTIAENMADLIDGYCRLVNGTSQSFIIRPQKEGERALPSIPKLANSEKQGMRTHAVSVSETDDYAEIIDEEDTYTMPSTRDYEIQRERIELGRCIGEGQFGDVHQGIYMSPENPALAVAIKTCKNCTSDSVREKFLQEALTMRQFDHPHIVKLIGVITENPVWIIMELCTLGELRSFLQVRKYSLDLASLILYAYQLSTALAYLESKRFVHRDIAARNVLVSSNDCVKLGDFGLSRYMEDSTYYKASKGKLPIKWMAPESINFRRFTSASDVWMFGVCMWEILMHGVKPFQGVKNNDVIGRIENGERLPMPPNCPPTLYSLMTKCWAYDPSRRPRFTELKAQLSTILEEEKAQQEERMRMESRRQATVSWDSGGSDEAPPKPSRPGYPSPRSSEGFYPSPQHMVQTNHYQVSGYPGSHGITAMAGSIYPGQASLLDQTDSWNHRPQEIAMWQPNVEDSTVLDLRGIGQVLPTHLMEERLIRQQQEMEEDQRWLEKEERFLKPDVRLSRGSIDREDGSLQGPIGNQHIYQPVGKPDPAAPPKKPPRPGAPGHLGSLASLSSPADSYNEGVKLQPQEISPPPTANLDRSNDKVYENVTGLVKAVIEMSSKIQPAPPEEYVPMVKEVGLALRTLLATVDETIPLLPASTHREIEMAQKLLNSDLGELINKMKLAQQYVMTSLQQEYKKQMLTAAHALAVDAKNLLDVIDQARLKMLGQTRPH
Chain of Follistatin (Homo sapiens) (P19883 whole entry, looked up): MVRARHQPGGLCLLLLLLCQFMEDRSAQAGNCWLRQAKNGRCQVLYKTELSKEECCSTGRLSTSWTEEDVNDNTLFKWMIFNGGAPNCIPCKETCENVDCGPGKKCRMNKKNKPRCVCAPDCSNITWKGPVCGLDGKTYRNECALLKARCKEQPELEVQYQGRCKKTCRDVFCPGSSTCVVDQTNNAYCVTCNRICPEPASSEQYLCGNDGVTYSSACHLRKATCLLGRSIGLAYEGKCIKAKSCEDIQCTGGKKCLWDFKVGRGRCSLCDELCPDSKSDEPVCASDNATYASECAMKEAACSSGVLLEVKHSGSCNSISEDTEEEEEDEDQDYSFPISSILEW
Chain of Fibroblast growth factor 2 (Homo sapiens) (P09038 whole entry, looked up): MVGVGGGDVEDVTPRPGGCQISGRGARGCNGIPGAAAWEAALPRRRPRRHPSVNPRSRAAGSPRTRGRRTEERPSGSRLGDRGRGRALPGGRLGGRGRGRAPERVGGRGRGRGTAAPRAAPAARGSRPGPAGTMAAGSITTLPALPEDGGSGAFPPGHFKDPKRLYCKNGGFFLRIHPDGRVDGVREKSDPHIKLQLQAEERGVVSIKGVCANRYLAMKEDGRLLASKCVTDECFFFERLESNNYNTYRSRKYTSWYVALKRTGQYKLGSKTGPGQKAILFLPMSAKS
Chain of Torsin-1A (Homo sapiens) (O14656 whole entry, looked up): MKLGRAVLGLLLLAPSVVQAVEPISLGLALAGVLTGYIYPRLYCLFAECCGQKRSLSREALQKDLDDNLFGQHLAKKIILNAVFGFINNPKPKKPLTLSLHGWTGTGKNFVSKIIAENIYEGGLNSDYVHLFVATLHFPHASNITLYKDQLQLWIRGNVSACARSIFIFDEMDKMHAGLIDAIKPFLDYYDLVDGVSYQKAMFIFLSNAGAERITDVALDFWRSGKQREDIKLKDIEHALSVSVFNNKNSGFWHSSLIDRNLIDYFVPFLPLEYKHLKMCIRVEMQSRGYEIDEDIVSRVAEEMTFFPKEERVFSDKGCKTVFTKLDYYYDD
Chain of Luciferin 4-monooxygenase (Photinus pyralis) (P08659 whole entry, looked up): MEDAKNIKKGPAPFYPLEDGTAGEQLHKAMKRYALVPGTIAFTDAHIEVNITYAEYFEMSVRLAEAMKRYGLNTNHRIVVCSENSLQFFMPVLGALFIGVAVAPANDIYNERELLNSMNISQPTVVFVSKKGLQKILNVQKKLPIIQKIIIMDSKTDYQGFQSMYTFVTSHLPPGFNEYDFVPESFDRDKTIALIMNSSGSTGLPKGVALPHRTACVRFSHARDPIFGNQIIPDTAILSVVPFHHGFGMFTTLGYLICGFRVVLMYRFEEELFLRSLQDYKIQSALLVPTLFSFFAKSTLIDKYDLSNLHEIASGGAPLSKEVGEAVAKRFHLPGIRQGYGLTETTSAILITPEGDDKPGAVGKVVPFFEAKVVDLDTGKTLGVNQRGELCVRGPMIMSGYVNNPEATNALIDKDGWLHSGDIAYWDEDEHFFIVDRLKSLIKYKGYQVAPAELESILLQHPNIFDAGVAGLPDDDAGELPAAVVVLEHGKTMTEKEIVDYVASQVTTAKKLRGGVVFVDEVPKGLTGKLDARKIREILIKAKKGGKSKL

Take `C=C(CCCC)C(=O)CC[C@H](OC(=O)c1cccnc1)c1ccc(OCCO)cc1`: the composite z-score is 0.631 in assay [1]; 0.474 in [2]; 0.819 in assay [3]; 0.0895 in [4]; 0.131 in assay [5]; 0.476 in assay [6]. Besides, the composite z-score in the assay on Lefty1 was -0.205; in [8], 0.955; in [10] it was 0.0366; in [15], -0.118; in assay [16] it was 0.0903; in the assay with Torsin-1A (Homo sapiens) [17], 0.471. Moreover, the values for the composite z-score (in the assay with Torsin-1A (Homo sapiens) [18]; in assay [19]) were 0.546 and 0.381, respectively. The z-score is 1.15 in assay [7]; -1.91 (inactive) in assay [9]; -2.23 (inactive) in [11]; 0.192 (inactive) in assay [12]; 13.3 (active) in [13]; 2.15 (inactive) in [14].

`C=CCN1Cc2ccccc2[C@@H]2OC(c3ccc(OCCCO)cc3)=N[C@]2(CCS(=O)(=O)c2ccccc2)C1=O`: the composite z-score in [1] worked out at 1.56; in assay [2], 1.2; in assay [3], 0.772; in assay [4], 0.811; in [5], 1.4; in assay [6] it was 1.78. Also, the composite z-score is 0.602 in the assay with Lefty1; 0.393 in [8]; 1.02 in assay [10]; 0.316 in assay [15]; 0.122 in assay [16]; 0.625 with Torsin-1A (Homo sapiens) [17]. Further, the results for the composite z-score (with Torsin-1A (Homo sapiens) [18]; in assay [19]) were 0.969 and 1.77, respectively. The z-score in assay [7] is 1.37; in [9], -2.38 (inactive); in assay [11], -2.93 (inactive); in assay [12], -0.491 (inactive); in [13], 2.65 (inactive); in [14] it was -0.821 (inactive).

With `CC(C)NC(=O)[C@@H]1c2ccccc2C(=O)N(C(C)C)[C@H]1c1ccc(CO)cc1`, the composite z-score was -1.51 in assay [1]; -0.0425 in assay [2]; 0.459 in assay [3]; -0.782 in assay [4]; -0.681 in [5]; -0.963 in assay [6]. Also, the composite z-score is -0.936 in the assay on Lefty1; -0.608 in assay [8]; -0.152 in assay [10]; -0.977 in [15]; -0.193 in assay [16]; 0.0645 in the assay with Torsin-1A (Homo sapiens) [17]. Moreover, the values for the composite z-score (with Torsin-1A (Homo sapiens) [18]; in assay [19]) were 2.08 and -0.659, respectively. In addition, the z-score in assay [7] is 1.58; in assay [9], -0.784 (inactive); in [11], 0.245 (inactive); in [12] it was 1.28 (inactive); in assay [13] it was 0.441 (inactive); in [14] it was 0.0729 (inactive).

Turning to `[N-]=[N+]=Nc1ccccc1[C@H]1OC(c2ccc(OCCCO)cc2)=N[C@@]1(Cc1ccccc1)C(=O)N1CCOCC1`, the composite z-score in [1] is 2.22; in [2], 1.21; in assay [3], 0.68; in assay [4], 0.974; in [5], 1.38; in [6], 1.66. Further, the composite z-score was determined as 0.511 in the assay on Lefty1; 1.09 in assay [8]; 0.267 in assay [10]; 2.01 in [15]; 0.554 in [16]; 0.124 with Torsin-1A (Homo sapiens) [17]. In addition, the results for the composite z-score (with Torsin-1A (Homo sapiens) [18]; in assay [19]) were 0.212 and 0.672, respectively. Also, the z-score is -0.254 in [7]; -5.58 (inactive) in assay [9]; -4.05 (inactive) in assay [11]; -0.622 (inactive) in assay [12]; -0.0341 (inactive) in assay [13]; -1.62 (inactive) in assay [14].

Turning to `C=CC[C@@]1(C(=O)N2CCCCC2)N=C(c2ccc(OCCCO)cc2)O[C@@H]1c1ccccc1N=[N+]=[N-]`, the composite z-score in assay [1] was 2.24; in assay [2], 1.23; in assay [3] it was 0.407; in assay [4], 0.957; in [5], 1.09; in assay [6], 0.162. For the same compound, the composite z-score with Lefty1 is 0.0928; in assay [8], 1.06; in assay [10], 0.288; in assay [15], 1.18; in assay [16], 0.0391; in the assay with Torsin-1A (Homo sapiens) [17] it was -0.151. Also, the composite z-score with Torsin-1A (Homo sapiens) [18] was 1.03; in assay [19], -0.0797. The z-score in [7] was -0.35; in [9] it was -10.4 (active); in assay [11], -4.35 (inactive); in assay [12], -0.588 (inactive); in [13], 4.01 (inactive); in [14], -1.53 (inactive).

These data come from PubChem BioAssay.
